# Measurements published in PubChem BioAssay (Tox21).
# A number with no mark means an inactive call. Activity calls are given as the source filed them. Calls follow the shape of the dose curve; as a rule, active = well fitted curve in the direction sought with a large enough effect in the repeat runs; inconclusive = weak or mixed curves; inactive = flat fitted curve, though single readings scatter.
# Test: qHTS assay to test for compound auto fluorescence at 460 nm (blue) in HEK293 cells (AID 720678)
# Conditions: blue autofluorescence 405/460 nm; series mostly up to 46 µM; fluorescence, % of triamterene: at the top concentration
# Method in brief: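 Triamterene serves as the blue fluorophore standard. Compound signal at 405/460 nm is read in HEK293 wells (2,000 cells, 10% dialyzed FBS) after overnight treatment at 37C.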
# % is scaled to controls: 0 for no effect and ±100 for the full control effect.
Structure (SMILES),"fluorescence, % of triamterene",outcome
COc1nc(N)nc2c1ncn2[C@@H]1O[C@H](CO)[C@@H](O)[C@@H]1O,0.0299%,
CC(C)(C)NCCNC(C)(C)C,0.0441% [at 91.3 µM],
CCSC(=O)N(CC(C)C)CC(C)C,-0.0735% [at 91.3 µM],
CC1(C)CO[C@@H](CC(=O)O)CN1,-0.157%,
COCCc1ccc(OCC(O)CNC(C)C)cc1 (centres undefined),,inactive
O=C1NC(=O)[C@@]2(CCOc3ccc(F)cc32)N1,-0.137%,
N[C@H]1CN(c2c(F)cc3c(=O)c(C(=O)O)cn(C4C[C@H]4F)c3c2Cl)CC12CC2 (some centres undefined),-0.0052%,
CCCCCCCCCCCCN(CCCCCCCCCCCC)CCCCCCCCCCCC,-0.211% [at 91.3 µM],
CC(C[N+](C)(C)C)OC(N)=O (centres undefined),0.117%,
O=C(O)CCCc1ccccc1,0.0471%,
N#Cc1ccc(C2CCCc3cncn32)cc1 (centres undefined),0.0384%,
CCOC(C)(C)C,-0.246% [at 95.7 µM],
c1ccc(CC2=NCCN2)cc1,-0.56% [at 18.6 µM],
O=C(O)c1ccccc1OP(=O)(O)O,0.001%,
C=CCS(=O)(=O)O,-0.0387% [at 91.3 µM],
O=C(O)CCCl,-0.0661% [at 95.7 µM],
COC(=O)[C@@H](N)Cc1ccc(O)c(O)c1,1.4%,
NS(=O)(=O)c1cc(C(=O)O)cc(N2CCCC2)c1Oc1ccccc1,0.364% [at 18.6 µM],
CCOC(=O)c1cccc(N)c1,0.0199%,
CN(C(=O)c1c(O)c2ccccc2n(C)c1=O)c1ccccc1,-0.0525%,

Structure (SMILES),"fluorescence, % of triamterene",outcome
CC(=O)c1ccccc1O,0.102% [at 91.3 µM],
CO[Si](CCCOCC1CO1)(OC)OC (centres undefined),,inactive
CCCN(CCC)CCc1cccc2c1CC(=O)N2,-0.0175%,
NC(=O)COCCN1CCN(C(c2ccccc2)c2ccc(Cl)cc2)CC1 (centres undefined),0.067%,
NC(=O)Nc1ccccc1,0.184% [at 91.3 µM],
COc1c(N2C[C@@H]3CCCN[C@@H]3C2)c(F)cc2c(=O)c(C(=O)O)cn(C3CC3)c12,,inactive
CCC(=O)OC(C)c1ccccc1 (centres undefined),0.0144% [at 91.3 µM],
CCCc1cc(C(N)=S)ccn1,-0.0023%,
CC/C=C\CC/C=C/C(OCC)OCC,0.181% [at 91.3 µM],
CCN1CCC[C@H]1CNC(=O)c1c(O)c(Cl)cc(Cl)c1OC,-0.0576%,
OC(CCN1CCCCC1)(c1ccccc1)C1CC2C=CC1C2 (centres undefined),,inactive
CCCN1CCCC[C@H]1C(=O)Nc1c(C)cccc1C,-0.101%,
Nc1cc(=O)[nH]c(N)n1,0.0632%,
CC(C)CNCC(C)C,0.068% [at 91.3 µM],
O=C1CCCCCCCCCCCN1,,inactive
COc1ccc2c(c1)c(CC(=O)OCC(=O)O)c(C)n2C(=O)c1ccc(Cl)cc1,0.0706%,
COC(=O)c1c(Cl)c(Cl)c(C(=O)OC)c(Cl)c1Cl,,inactive
N=C(N)c1ccc(OCCCOc2ccc(C(=N)N)cc2)cc1,-0.12%,
CCCCCCCCCCCCCC=O,-0.166% [at 3.72 µM],
N[C@H](C(=O)O)c1ccc(O)cc1,0.211%,

# Test: qHTS assay to test for compound auto fluorescence at 590 nm (red) in HEK293 cells (AID 720679)
# Conditions: red autofluorescence 540/590 nm; series mostly up to 46 µM; fluorescence, % of fluorescent control: at the top concentration
# Method in brief: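 We plated HEK293 cells in 10% dialyzed FBS medium, let them adhere for 4-5 hr, then added 23 nL compound. Overnight at 37C and 5% CO2 preceded fluorescence measurement at 540/590nm.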
Structure (SMILES),"fluorescence, % of fluorescent control",outcome
COc1nc(N)nc2c1ncn2[C@@H]1O[C@H](CO)[C@@H](O)[C@@H]1O,-0.108%,
CC(C)(C)NCCNC(C)(C)C,-0.786% [at 91.3 µM],
CCSC(=O)N(CC(C)C)CC(C)C,0.0623% [at 91.3 µM],
CC1(C)CO[C@@H](CC(=O)O)CN1,-0.522%,
COCCc1ccc(OCC(O)CNC(C)C)cc1 (centres undefined),,inactive
O=C1NC(=O)[C@@]2(CCOc3ccc(F)cc32)N1,-1.19%,
CCCCCCCCCCCCN(CCCCCCCCCCCC)CCCCCCCCCCCC,-0.266% [at 91.3 µM],
CC(C[N+](C)(C)C)OC(N)=O (centres undefined),-0.262%,
O=C(O)CCCc1ccccc1,-0.0776%,
N#Cc1ccc(C2CCCc3cncn32)cc1 (centres undefined),0.0092%,
CCOC(C)(C)C,0.053% [at 95.7 µM],
c1ccc(CC2=NCCN2)cc1,-1.65% [at 18.6 µM],
C=CCS(=O)(=O)O,-0.601% [at 91.3 µM],
O=C(O)CCCl,-0.561% [at 95.7 µM],
COC(=O)[C@@H](N)Cc1ccc(O)c(O)c1,0.009%,
NS(=O)(=O)c1cc(C(=O)O)cc(N2CCCC2)c1Oc1ccccc1,0.301% [at 18.6 µM],
CC(=O)c1ccccc1O,-0.0483% [at 91.3 µM],

Structure (SMILES),"fluorescence, % of fluorescent control",outcome
CO[Si](CCCOCC1CO1)(OC)OC (centres undefined),,inactive
CCCN(CCC)CCc1cccc2c1CC(=O)N2,-0.249%,
NC(=O)COCCN1CCN(C(c2ccccc2)c2ccc(Cl)cc2)CC1 (centres undefined),-0.295%,
NC(=O)Nc1ccccc1,0.205% [at 91.3 µM],
COc1c(N2C[C@@H]3CCCN[C@@H]3C2)c(F)cc2c(=O)c(C(=O)O)cn(C3CC3)c12,,inactive
CCC(=O)OC(C)c1ccccc1 (centres undefined),0.15% [at 91.3 µM],
CCCc1cc(C(N)=S)ccn1,-0.0711%,
CC/C=C\CC/C=C/C(OCC)OCC,0.0786% [at 91.3 µM],
CCN1CCC[C@H]1CNC(=O)c1c(O)c(Cl)cc(Cl)c1OC,0.0265%,
OC(CCN1CCCCC1)(c1ccccc1)C1CC2C=CC1C2 (centres undefined),,inactive
CCCN1CCCC[C@H]1C(=O)Nc1c(C)cccc1C,0.461%,
Nc1cc(=O)[nH]c(N)n1,-0.124%,
O=C1CCCCCCCCCCCN1,,inactive
COc1ccc2c(c1)c(CC(=O)OCC(=O)O)c(C)n2C(=O)c1ccc(Cl)cc1,0.811%,
N=C(N)c1ccc(OCCCOc2ccc(C(=N)N)cc2)cc1,-1.06%,
CCCCCCCCCCCCCC=O,-0.804% [at 3.72 µM],
N[C@H](C(=O)O)c1ccc(O)cc1,0.0837%,

# Test: qHTS assay to test for compound auto fluorescence at 535 nm (green) in HEK293 cells (AID 720680)
# Conditions: green autofluorescence 485/535 nm; series mostly up to 46 µM; fluorescence, % of fluorescein: at the top concentration
Structure (SMILES),"fluorescence, % of fluorescein",outcome
COc1nc(N)nc2c1ncn2[C@@H]1O[C@H](CO)[C@@H](O)[C@@H]1O,0.0613%,
CC(C)(C)NCCNC(C)(C)C,-0.052% [at 91.3 µM],
CCSC(=O)N(CC(C)C)CC(C)C,0.128% [at 91.3 µM],
CC1(C)CO[C@@H](CC(=O)O)CN1,0.0117%,
COCCc1ccc(OCC(O)CNC(C)C)cc1 (centres undefined),,inactive
O=C1NC(=O)[C@@]2(CCOc3ccc(F)cc32)N1,0.0081%,
N[C@H]1CN(c2c(F)cc3c(=O)c(C(=O)O)cn(C4C[C@H]4F)c3c2Cl)CC12CC2 (some centres undefined),0.0252%,
CCCCCCCCCCCCN(CCCCCCCCCCCC)CCCCCCCCCCCC,-0.0592% [at 91.3 µM],
CC(C[N+](C)(C)C)OC(N)=O (centres undefined),-0.0077%,
O=C(O)CCCc1ccccc1,0.0261%,
N#Cc1ccc(C2CCCc3cncn32)cc1 (centres undefined),-0.0366%,
CCOC(C)(C)C,-0.105% [at 95.7 µM],
c1ccc(CC2=NCCN2)cc1,-0.0182% [at 18.6 µM],
O=C(O)c1ccccc1OP(=O)(O)O,0.0574%,
C=CCS(=O)(=O)O,0.0593% [at 91.3 µM],
O=C(O)CCCl,0.0191% [at 95.7 µM],
COC(=O)[C@@H](N)Cc1ccc(O)c(O)c1,-0.389%,
NS(=O)(=O)c1cc(C(=O)O)cc(N2CCCC2)c1Oc1ccccc1,-0.0042% [at 18.6 µM],
CCOC(=O)c1cccc(N)c1,0.0292%,
CN(C(=O)c1c(O)c2ccccc2n(C)c1=O)c1ccccc1,0.0655%,

Structure (SMILES),"fluorescence, % of fluorescein",outcome
CC(=O)c1ccccc1O,-0.0442% [at 91.3 µM],
CO[Si](CCCOCC1CO1)(OC)OC (centres undefined),,inactive
CCCN(CCC)CCc1cccc2c1CC(=O)N2,0.0761%,
NC(=O)COCCN1CCN(C(c2ccccc2)c2ccc(Cl)cc2)CC1 (centres undefined),0.0171%,
NC(=O)Nc1ccccc1,-0.0551% [at 91.3 µM],
COc1c(N2C[C@@H]3CCCN[C@@H]3C2)c(F)cc2c(=O)c(C(=O)O)cn(C3CC3)c12,,inactive
CCC(=O)OC(C)c1ccccc1 (centres undefined),-0.0068% [at 91.3 µM],
CCCc1cc(C(N)=S)ccn1,0.0632%,
CC/C=C\CC/C=C/C(OCC)OCC,-0.015% [at 91.3 µM],
CCN1CCC[C@H]1CNC(=O)c1c(O)c(Cl)cc(Cl)c1OC,-0.074%,
OC(CCN1CCCCC1)(c1ccccc1)C1CC2C=CC1C2 (centres undefined),,inactive
CCCN1CCCC[C@H]1C(=O)Nc1c(C)cccc1C,0.0195%,
Nc1cc(=O)[nH]c(N)n1,0.0091%,
CC(C)CNCC(C)C,-0.063% [at 91.3 µM],
O=C1CCCCCCCCCCCN1,,inactive
COc1ccc2c(c1)c(CC(=O)OCC(=O)O)c(C)n2C(=O)c1ccc(Cl)cc1,0.0175%,
COC(=O)c1c(Cl)c(Cl)c(C(=O)OC)c(Cl)c1Cl,,inactive
N=C(N)c1ccc(OCCCOc2ccc(C(=N)N)cc2)cc1,-0.0643%,
CCCCCCCCCCCCCC=O,0.0656% [at 3.72 µM],
N[C@H](C(=O)O)c1ccc(O)cc1,-0.181%,
